# Screening data from PubChem BioAssay.
# Hits are enriched below; roughly 3.5% of the tested compounds scored in any of these assays.
# MITF inh: blocks human microphthalmia-associated transcription factor. AlphaScreen MITF homodimerization, bead proximity signal. inhibition, % at 2.6 µM. 0.91% of 650,000 active; in the data active means inhibition above about 50%;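 further: 0% = vehicle wells with protein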
# FBW7 act: activators of human E3 ligase FBW7; Q969H0; AlphaScreen FBW7–phospho-cyclin E peptide binding, activator screen; normalized activity (activation), % at 26.1 µM; 0.13% of 650,000 active; AID 1259310; in the data active means normalized activity above about 1.9%;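 further: purified mutant Fbw7 with reduced substrate affinity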
# TEAD-YAP inh: TEAD-YAP interaction inhibition; HEK-TIYL cells, TEAD-Gal4/YAP UAS-luciferase luminescence; inhibition, % at 9.12 µM; 1.4% of 640,000 active; in the data active means inhibition above about 32%;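 further: 0% = median of test compound wells and 100% = reference inhibitor wells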
# GPR151 activ: human GPR151 activation; PathHunter beta-arrestin GPR151 cells, luminescence; activation, % at 11.2 µM; 1% of 650,000 active; AID 1508602; in the data active means activation above about 4.9%;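 further: 0% = median of compound wells and 100% = cells with positive control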
# Target sequence (Q8TDV0 whole entry, looked up): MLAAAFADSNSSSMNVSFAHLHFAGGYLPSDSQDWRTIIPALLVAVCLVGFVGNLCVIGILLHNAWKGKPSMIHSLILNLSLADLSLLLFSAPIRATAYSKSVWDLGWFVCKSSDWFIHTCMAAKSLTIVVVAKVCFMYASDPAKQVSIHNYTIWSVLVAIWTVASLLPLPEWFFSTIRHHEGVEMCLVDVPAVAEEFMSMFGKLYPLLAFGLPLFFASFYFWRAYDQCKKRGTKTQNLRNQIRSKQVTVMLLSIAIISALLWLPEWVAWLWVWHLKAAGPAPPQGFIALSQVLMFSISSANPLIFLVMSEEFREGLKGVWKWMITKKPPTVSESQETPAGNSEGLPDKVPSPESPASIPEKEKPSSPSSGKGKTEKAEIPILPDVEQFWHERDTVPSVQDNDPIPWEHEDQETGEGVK
# GPR151 conf act: confirmation of human GPR151 activators. GPR151 PathHunter beta-arrestin cells, luminescence, 90 min; % of EA-reagent control over plate median. shares compounds with GPR151 activ. 6,700 tested, under 10 active. activation, % at 11.2 µM;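 active means mean percent activation across replicates above the confirmation screen cutoff of 4.91%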
# GPR119 counter: counter-screen for GPR151 activators: effect on human GPR119. shares compounds with GPR151 activ. GPR119 PathHunter beta-arrestin cells, luminescence, 90 min; 0 = compound-well median, 100 = enzyme-acceptor control. activation, % at 11.2 µM. 0.3% of 6,700 active. AID 1508611;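 active means mean percent activation in the counterscreen above 29.09%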;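 further: counterscreen on off-target GPR119 to flag nonselective hits from the GPR151 activator screen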
# Active calls of the source: *; nt = not tested or not shown.
SMILES,MITF inh,FBW7 act,TEAD-YAP inh,GPR151 activ,GPR151 conf act,GPR119 counter
O=C(NNC(=S)NCc1ccccc1)c1ccc(Br)o1,3.2,0.0,6.6,6.3*,-0.7,-2.9
COc1ccc(Nc2ncnc3c2cnn3-c2ccc(Cl)cc2)cc1Cl,0.8,-0.1,-2.8,11.1*,-1.3,-8.2
CC1(C)Cc2ccccc2/C(=C/C(=O)Nc2ccc([N+](=O)[O-])cc2)N1,-16.5,0.3,-5.2,5.5*,0.7,11.5
CC1CCN(S(=O)(=O)c2ccc3c(c2)OCCO3)CC1,-6.5,0.0,5.2,-0.7,nt,nt
Fc1ccccc1COc1cccc(CNCc2ccccn2)c1,1.8,-0.7,0.3,-1.9,nt,nt
CCC1(CCC(=O)N2CCC(c3nc4ccccc4o3)CC2)CCC(=O)N1 (stereo not drawn),-16.6,0.2,-9.3,2.8,nt,nt
O=C(c1ccc2c(c1)C(=O)N(CCO)C2=O)c1ccc2c(c1)C(=O)N(CCO)C2=O,-4.0,0.9,18.9,-0.2,nt,nt
O=C(O)c1cc(C23CC4CC(CC(C4)C2)C3)ccc1O,-9.6,-0.2,5.8,14.0*,-0.4,-2.8
CCN(C(=O)CCl)c1nc(-c2ccc(Cl)cc2)cs1,5.4,-0.1,-25.6,1.2,nt,nt
O=C1c2cccc3cccc(c23)C(=O)N1c1ccccc1Oc1ccccc1,3.9,-0.1,3.5,-1.3,nt,nt
COc1cccc(OC)c1C(=O)NCc1nc(-c2ccc(Cl)cc2)no1,0.9,-0.2,8.5,8.0*,-0.2,-8.8
CC1CCN(c2c(Cl)c(Cl)nc(Cl)c2Cl)CC1,12.9,0.2,8.0,0.6,nt,nt
Cc1cccc(N2N=C(c3ccccc3)CC2=O)c1C,6.0,-0.2,13.6,8.8*,-0.6,10.5
O=C(CSc1ccc(-c2cccnc2)nn1)NCc1ccccc1Cl,-9.8,-0.1,-2.5,-0.6,nt,nt
CCOC(=O)C1=C(C)NC2=C(C(=O)C(C(=O)OCC)C(c3ccccc3OC)C2)C1c1ccc(OCc2ccccc2)c(OC)c1 (stereo not drawn),5.0,0.2,0.1,8.7*,-0.2,-3.9
COc1ccc(Cc2nc(SCC(=O)Nc3cccc(C(=O)OC(C)C)c3)n[nH]2)cc1,9.0,0.1,-2.4,5.8*,-0.4,0.8
CCN(CCO)C(=O)C1CCN(c2nc(C)c3ccccc3n2)CC1,-5.0,-0.1,1.8,-0.5,nt,nt
CCCN(CCC)S(=O)(=O)c1ccc(NS(=O)(=O)c2ccc(F)cc2)cc1,3.2,0.3,6.0,6.1*,0.0,-14.0
COc1ccccc1OCCN1CCCCC1,27.3,0.5,10.3,-0.8,nt,nt
C=CC(C)(C#CCN(CC)CC)OC(C)=O (stereo not drawn),9.9,0.2,11.4,1.9,nt,nt
COc1ccc(NC(=O)c2ccc(F)c(F)c2)cc1N1CCCCC1=O,-4.3,-0.1,0.1,-0.1,nt,nt
CCOc1ccccc1N1CC(C(N)=O)CC1=O (stereo not drawn),15.8,0.1,-3.4,0.8,nt,nt
Cc1cc(-c2nnc3n2CCC3)c(C)n1-c1ccccc1,10.3,0.0,-12.4,5.7*,-0.6,-1.9
Nc1ccc(C(=O)N2N=C(C(F)(F)F)CC2(O)C2CCCCC2)cc1 (stereo not drawn),13.6,0.3,-0.3,-0.8,nt,nt
COc1ccc(C2Nc3ccc(C(=O)c4ccccc4)cc3NC3=C2C(=O)CC(C)(C)C3)cc1 (stereo not drawn),8.0,0.1,15.5,-0.5,nt,nt
SMILES,MITF inh,FBW7 act,TEAD-YAP inh,GPR151 activ,GPR151 conf act,GPR119 counter
N#C/C(=C\c1cc(Cl)ccc1O)c1nc2ccccc2[nH]1,7.5,0.1,-22.1,5.7*,2.0,8.3
O=C(O)c1ccc(Cn2c(SCc3cc(=O)n4cc(Br)ccc4n3)nc3ccsc3c2=O)cc1,5.3,0.0,-17.8,7.3*,0.7,16.0
COc1ccc(/C=C2/Sc3ccc(C(=O)NC(C)(C)C)cc3NC2=O)cc1,-0.9,0.1,-3.6,-0.3,nt,nt
CC1CCc2nc(NC(=O)c3cc(Cl)sc3Cl)sc2C1 (stereo not drawn),2.3,0.1,-45.5,-0.6,nt,nt
Cc1cc(-c2nnco2)c(C)n1-c1ccccc1,3.4,-0.1,-8.1,2.4,nt,nt
COc1ccc(CNC(=O)CCCn2cccc2)cc1,7.9,-0.1,-15.1,8.2*,2.2,5.8
O=C(CS(=O)CC(=O)Nc1ccc2c(c1)OCCO2)Nc1ccc(Cl)cc1 (stereo not drawn),16.4,0.2,-45.1,6.7*,0.8,5.9
